Screens deposited in PubChem BioAssay by National Center for Advancing Translational Sciences (NCATS).
Shown are actives, neighbours in structure and some others; about 5.1% of the full set was active somewhere.
Tau fibril ThT: blocks human tau fibril formation measured by thioflavin T. P10636. recombinant tau K18 P301L, heparin-induced fibrillization, ThT fluorescence. Potency, µM (titrated, usually from 57.4 µM), actives largely listed as inhibitors. 270,000 compounds, 2.1% hits; note: nearly all actives have a fitted effect of over 55% in size
Target sequence (P10636 561-689 P618L limits assumed): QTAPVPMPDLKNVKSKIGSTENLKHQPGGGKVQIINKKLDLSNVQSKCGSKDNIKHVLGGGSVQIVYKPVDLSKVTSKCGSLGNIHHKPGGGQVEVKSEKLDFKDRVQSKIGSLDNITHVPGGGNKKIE
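Aggregation was driven by heparin (20 uM final) acting on recombinant tau […] bearing P301L in 100 mM sodium acetate pH 7; fibrils were detected with Thioflavin T.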
Tau FP inhib: inhibitors of human tau fibril formation; P10636; K18 P301L tau heparin fibrillization, Alexa594 FP, 6 h; Potency, µM (series often up to 57.7 µM), usual class: inhibitors; 280,000 compounds, 0.39% hits; note: nearly all actives have a fitted effect of over 55% in size
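FP of Alexa 594-tau after heparin (20 uM) induction. Substrate: human K18 P301L, 15 uM unlabeled, 0.24 uM labeled. Buffer 100 mM sodium acetate pH 7. 6 hr, 37 C.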
NPSR antag: neuropeptide S receptor (human) antagonism, cAMP; Potency, µM (series often up to 38.3 µM), hits mostly inhibitors; Q6W5P4; CHO-NPSR cells, cAMP TR-FRET, antagonist mode; 220,000 compounds, 1% hits; note: nearly all actives have a fitted effect of over 50% in size
Target sequence (Q6W5P4 whole entry, looked up): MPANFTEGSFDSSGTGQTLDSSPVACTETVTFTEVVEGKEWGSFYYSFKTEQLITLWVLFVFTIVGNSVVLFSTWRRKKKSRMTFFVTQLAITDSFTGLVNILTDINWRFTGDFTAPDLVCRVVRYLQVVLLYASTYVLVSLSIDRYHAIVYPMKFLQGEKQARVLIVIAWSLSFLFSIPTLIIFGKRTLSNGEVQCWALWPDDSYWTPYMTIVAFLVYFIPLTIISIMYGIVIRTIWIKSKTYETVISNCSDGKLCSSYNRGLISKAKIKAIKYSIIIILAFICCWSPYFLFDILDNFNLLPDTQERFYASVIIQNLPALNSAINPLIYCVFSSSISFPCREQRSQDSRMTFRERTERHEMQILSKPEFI
KDM4E inh: inhibitors of human JMJD2E histone demethylase. Potency, µM (doses to about 57.1 µM), actives largely listed as inhibitors. AID 2147. B2RXH2. 230,000 compounds, 1.6% hits. JMJD2E catalytic domain, FDH-coupled NADH fluorescence (FDH is formaldehyde dehydrogenase); note: nearly all actives have a fitted effect of over 50% in size
PNC assembly inh: inhibitors of perinucleolar compartment assembly | PC3M PTB-GFP, PNC prevalence imaging, 16 h; hits give low values | activity change (PNC), negative = inhibition, % at 10 µM | 140,000 compounds, 3.1% hits;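 active = readout at or below -70, meaning at least 70% loss of cells showing the perinucleolar compartment, a nuclear body marking cancer cells; inconclusive = readout between -30 and a set limit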
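Read-out is percentage of cells bearing a perinucleolar compartment, from automated 20x imaging of fixed, Hoechst-stained PC3M PTB-GFP cells. Cells were seeded 4 h, then exposed 16 h to compound (23 nl of library stock) in duplicate plates.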
Tau fluor cs: counter-screen for tau fibril formation inhibitors; tau K18 P301L (four-repeat tau fragment) Alexa594 fluorescence, heparin fibrillization; Potency, µM (highest dose often 57.7 µM); 280,000 compounds, 0.93% hits; note: nearly all actives have a fitted effect of over 55% in size
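Human K18 P301L tau (15 uM unlabeled plus 0.24 uM Alexa 594-labeled, final) in 100 mM sodium acetate pH 7 was mixed with compound and 20 uM heparin and incubated 6 hr at 37 C.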
Of the large screens only hits and unclear results are named; the others gave an inactive call; ! = a repeat was not active; [ ] = dose if it differs, or a comment. Unless noted, calls come from the whole dose curve; as a rule, active = well fitted curve in the direction sought with a large enough effect; inconclusive = small, poorly fitted or top-dose-only effect, or another doubt; inactive = no such curve, though single readings can be large; an effect the other way counts as inactive or inconclusive.

Cn1nc(CC(=O)NC2CCCCCCCCCCC2)c2ccccc2c1=O	none
COc1ccc(NC(=O)CSc2nc(-c3ccc(F)cc3)c3cccc(C)c3n2)cc1	Tau FP inhib inconclusive (no result: NPSR antag, KDM4E inh, PNC assembly inh)
O=C(CSc1nc(C2CC2)nc2ccccc12)N1c2ccccc2Sc2ccc(C(F)(F)F)cc21	NPSR antag 7.9µM
N#C/C(=C/c1cc[nH]c1)C(N)=S	Tau fibril ThT inconclusive (no result: PNC assembly inh)
O=c1[nH]c(=O)c2nnc(N/N=C\c3ccc(O)cc3)nc2[nH]1	Tau fibril ThT 3.98µM (no result: PNC assembly inh)
CC1=C([N+](=O)[O-])C(c2ccccc2)C2=C(N1)c1ccccc1C2=O (centres undefined)	Tau fibril ThT 15.8µM, PNC assembly inh inconclusive, Tau fluor cs 15.8µM[quencher]
CC1(C)Oc2ccccc2OC1(O)c1ccc2ccccc2n1 (centres undefined)	PNC assembly inh -113
COc1cc(/C=N/NC(=O)c2ccccc2)ccc1O	KDM4E inh inconclusive (no result: PNC assembly inh)
COc1cccc(CNC(=O)c2ccc3c(c2)sc2nc(-c4ccccc4)cn23)c1OC	none (no result: NPSR antag, KDM4E inh, PNC assembly inh)
CCOC(=O)C1=C(C)NC(=O)NC1C1CC=CCC1 (centres undefined)	none
CCOC(=O)c1c(C)[nH]c(C(=O)OCCOc2ccccc2C)c1C	Tau fibril ThT inconclusive
COC(=O)CCCC1=CC2=C(c3ccccc3)C(=O)C(C)(OC(=O)C3CCCC3)C(=O)C2=CN1CC(C)C (centres undefined)	Tau fibril ThT inconclusive, KDM4E inh 17.8µM! (no result: PNC assembly inh)
CCCCN1C(=O)CN(C2CCCCCC2)C(=O)C1c1ccc(OCCC)c(OC)c1 (centres undefined)	none (no result: NPSR antag, KDM4E inh, PNC assembly inh)
CCOC(=O)c1c(C)[nH]c(C2=NNC(=Nc3ccccc3OC)SC2)c1C	Tau fibril ThT 7.94µM, Tau fluor cs inconclusive
Cc1ccc(-c2nc3sccn3c2Nc2ccc(C)c(C)c2)cc1	Tau FP inhib inconclusive, Tau fluor cs inconclusive (no result: NPSR antag, KDM4E inh, PNC assembly inh)
CC[C@@H](C)[C@H](NC(=O)OC(C)(C)C)c1nnc(S(=O)(=O)Cc2cc(C)ccc2C)o1	NPSR antag 10µM
Cc1cc(C)n(-c2nnc(NCc3ccc(Cl)cc3)nn2)n1	Tau fibril ThT inconclusive (no result: PNC assembly inh)
Cc1cc(C)n2nc(N)c(N=Nc3ccccc3)c2n1	Tau fibril ThT 14µM (no result: PNC assembly inh)
CC1CCN(S(=O)(=O)c2ccc3[nH]cc(C(=O)NCc4ccc(F)cc4)c(=O)c3c2)CC1	Tau FP inhib inconclusive (no result: NPSR antag, KDM4E inh, PNC assembly inh)
COc1ccc(NC(=O)CSc2ccc(-c3cccs3)nn2)c(OC)c1	none (no result: PNC assembly inh)
CCOC(=O)C1(C)/C(=N/Nc2ccc(Cl)cc2)C(=O)C(=O)N1c1ccccc1 (centres undefined)	Tau fibril ThT 14µM, Tau FP inhib inconclusive, PNC assembly inh inconclusive
CCOP(=O)(OCC)C(NC(=O)Nc1cccc(Cl)c1)c1ccccc1 (centres undefined)	PNC assembly inh -113
COc1cccc(NC(=O)c2ccc(CNS(=O)(=O)c3ccc4c(c3)C(C)(C)C(=O)N4C)cc2)c1	Tau fluor cs inconclusive (no result: NPSR antag, KDM4E inh, PNC assembly inh)
COc1ccc(CCNCC(=O)Nc2ccc(C)c(S(=O)(=O)N(C)C)c2)cc1	KDM4E inh 28µM (no result: PNC assembly inh)
COC(=O)c1ccc(C2c3c(oc4ccccc4c3=O)C(=O)N2c2nc(C)c(C(=O)OC)s2)cc1 (centres undefined)	none (no result: NPSR antag, KDM4E inh, PNC assembly inh)
CCN=C1SC(C(=O)Nc2ccccc2)CC(=O)N1CC (centres undefined)	PNC assembly inh -85
O=C(Cc1ccccc1)NC1CCN(S(=O)(=O)c2ccc(C(=O)O)cc2)CC1	none
Cc1ccc2cc(N)ccc2n1	KDM4E inh 32µM (no result: PNC assembly inh)
CCOC(=O)c1[nH]c2c(c1Cc1ccccc1OC)C(=O)CC(c1ccc(OCC)cc1)C2 (centres undefined)	none (no result: NPSR antag, KDM4E inh, PNC assembly inh)
CCCC(=O)Nc1ccccc1C(=O)OCc1cc(=O)n2nc(C(C)C)sc2n1	none (no result: NPSR antag, KDM4E inh, PNC assembly inh)
Cc1ccc(S(=O)(=O)N(C(=O)c2ccncc2)c2ccc(OC(=O)c3ccncc3)c3ccccc23)cc1	Tau fibril ThT 25.1µM, Tau FP inhib inconclusive, KDM4E inh 15.8µM, Tau fluor cs inconclusive
COc1cc(/C=N/c2oc(-c3ccccc3)cc2C#N)ccc1O	Tau fibril ThT 16µM, NPSR antag inconclusive, KDM4E inh inconclusive, Tau fluor cs inconclusive
COc1ccc(Cl)cc1NC(=O)NC(C)C	none (no result: PNC assembly inh)
O=C(NNC(=S)Nc1ccc(Br)cc1)c1ccc(N2CCOCC2)c([N+](=O)[O-])c1	Tau fibril ThT 12.6µM, Tau FP inhib inconclusive, Tau fluor cs inconclusive
O=C(/C=C/NNC(=O)c1ccc(Br)cc1)c1ccccc1	Tau fibril ThT 25µM, Tau fluor cs inconclusive
Cc1ccc(Cl)cc1N1CCN(C(=O)CCS(=O)(=O)c2cc(Br)cc3c2N(C(=O)C2CC2)CC3)CC1	none (no result: NPSR antag, KDM4E inh, PNC assembly inh)
